# Experimental data reported in paper PMC8222333, “AsCas12a ultra nuclease facilitates the rapid generation of therapeutic cell medicines”.
# Substitutions are numbered along the chain they refer to.
# B1: CAGG (dsDNA)
# DNA 1: GCTATCTAGTGCTCAGTACGCACTGCAGGAGGAAACTTCTGGCAGGACCAGGTCATGAGATCGGAAGAGCACACGTCTGAACTCCAGTCA
# DNA 2: TGACTGGAGTTCAGACGTGTGCTCTTCCGATCTCATGACCTGGTCCTGCCAGAAGTTTCCTCCTGCAGTGCGTACTGAGCACTAGATAGC
# RNA: AAUUUCUACUCUUGUAGAUAGGAAACUUCUGGCAGGACC
# B2: CGAA (dsDNA)
# DNA 1: B1 DNA 1 with A27G, G28A, G29A
# DNA 2: B1 DNA 2 with C62T, C63T, T64C
# RNA: B1 RNA
# B3: CCAG (dsDNA)
# DNA 1: B1 DNA 1 with A27C, G28A
# DNA 2: B1 DNA 2 with C63T, T64G
# RNA: B1 RNA
# B4: CGAC (dsDNA)
# DNA 1: B1 DNA 1 with A27G, G28A, G29C
# DNA 2: B1 DNA 2 with C62G, C63T, T64C
# RNA: B1 RNA
# B5: CGAG (dsDNA)
# DNA 1: B1 DNA 1 with A27G, G28A
# DNA 2: B1 DNA 2 with C63T, T64C
# RNA: B1 RNA
# B6: CGCC (dsDNA)
# DNA 1: B1 DNA 1 with A27G, G28C, G29C
# DNA 2: B1 DNA 2 with C62G, C63G, T64C
# RNA: B1 RNA
# B7: CATT (dsDNA)
# DNA 1: B1 DNA 1 with G28T, G29T
# DNA 2: B1 DNA 2 with C62A, C63A
# RNA: B1 RNA
# B8: CCGT (dsDNA)
# DNA 1: B1 DNA 1 with A27C, G29T
# DNA 2: B1 DNA 2 with C62A, T64G
# RNA: B1 RNA
# B9: CCGA (dsDNA)
# DNA 1: B1 DNA 1 with A27C, G29A
# DNA 2: B1 DNA 2 with C62T, T64G
# RNA: B1 RNA
# B10: CCGC (dsDNA)
# DNA 1: B1 DNA 1 with A27C, G29C
# DNA 2: B1 DNA 2 with C62G, T64G
# RNA: B1 RNA
# B11: CCAC (dsDNA)
# DNA 1: B1 DNA 1 with A27C, G28A, G29C
# DNA 2: B1 DNA 2 with C62G, C63T, T64G
# RNA: B1 RNA
# B12: CGAT (dsDNA)
# DNA 1: B1 DNA 1 with A27G, G28A, G29T
# DNA 2: B1 DNA 2 with C62A, C63T, T64C
# RNA: B1 RNA
# B13: CCAT (dsDNA)
# DNA 1: B1 DNA 1 with A27C, G28A, G29T
# DNA 2: B1 DNA 2 with C62A, C63T, T64G
# RNA: B1 RNA
# B14: CCAA (dsDNA)
# DNA 1: B1 DNA 1 with A27C, G28A, G29A
# DNA 2: B1 DNA 2 with C62T, C63T, T64G
# RNA: B1 RNA
# B15: CAGT (dsDNA)
# DNA 1: B1 DNA 1 with G29T
# DNA 2: B1 DNA 2 with C62A
# RNA: B1 RNA
# B16: CGCA (dsDNA)
# DNA 1: B1 DNA 1 with A27G, G28C, G29A
# DNA 2: B1 DNA 2 with C62T, C63G, T64C
# RNA: B1 RNA
# B17: CCCT (dsDNA)
# DNA 1: B1 DNA 1 with A27C, G28C, G29T
# DNA 2: B1 DNA 2 with C62A, C63G, T64G
# RNA: B1 RNA
# Experiments:
# Experiment in all cases: Spec-seq (native PAGE EMSA with sequencing of bound and unbound); 25 mM Tris-HCl pH 7.4, 150 mM KCl, 5 mM MgCl2, 10% glycerol, 1 mM DTT, 40 ng/uL salmon sperm DNA; 400 nM Cas12a, 480 nM crRNA, 50 nM library, 37 C 1 h; native PAGE at room temperature; high values mean tight binding
# Conditions in all cases: protein: recombinant
# dAsCas12a S542R = dAsCas12a S542R (Acidaminococcus sp., UniProt U2UMQ6 1-1307, S542R;D908A;E993A;D1235A)
# d-enCas12a = d-enCas12a (Acidaminococcus sp., UniProt U2UMQ6 1-1307, E174R;S542R;K548R;D908A;E993A;D1235A)
# d-enCas12a-Ultra = d-enCas12a-Ultra (Acidaminococcus sp., UniProt U2UMQ6 1-1307, E174R;S542R;K548R;M537R;F870L;D908A;E993A;D1235A)
# 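Note: relative affinity from the bound to unbound sequence frequency ratio in Spec-seq.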
Binder,binding signal (dAsCas12a S542R),binding signal (d-enCas12a),binding signal (d-enCas12a-Ultra)
B1,-8.98 lnKA,-5.82 lnKA,-3.56 lnKA
B2,-8.66 lnKA,-5.81 lnKA,-3.32 lnKA
B3,-8.95 lnKA,-5.72 lnKA,-3.45 lnKA
B4,-8.8 lnKA,-5.58 lnKA,-2.94 lnKA
B5,-8.83 lnKA,-5.83 lnKA,-3.31 lnKA
B6,-8.54 lnKA,-1.48 lnKA,-0.384 lnKA
B7,-8.56 lnKA,-5.39 lnKA,-2.95 lnKA
B8,-8.47 lnKA,-5.88 lnKA,-3.38 lnKA
B9,-8.62 lnKA,-5.74 lnKA,-3.44 lnKA
B10,-8.39 lnKA,-5.85 lnKA,-3.33 lnKA
B11,-8.4 lnKA,-5.65 lnKA,-3.37 lnKA
B12,-8.8 lnKA,-5.8 lnKA,-3.4 lnKA
B13,-8.87 lnKA,-5.81 lnKA,-3.45 lnKA
B14,-8.66 lnKA,-5.83 lnKA,-3.39 lnKA
B15,-8.61 lnKA,-5.67 lnKA,-3.37 lnKA
B16,-8.48 lnKA,-2.19 lnKA,-0.537 lnKA
B17,-7.57 lnKA,-5.17 lnKA,-1.7 lnKA
